# Measurements taken from PubChem BioAssay (Tox21).
# Results filed as inconclusive are left out. Where a call stands in place of a potency, no number is given. Unmarked numbers belong to inactive results. Activity calls are given as the source filed them. Calls come from the whole dose curve; as a rule, active = well fitted curve in the direction sought with a large enough effect in the repeat runs; inconclusive = weak or mixed curves; inactive = no such curve, though single readings can be large; an effect the other way counts as inactive or inconclusive.
# Tests used:
# [1] = target: Cytochrome P450 2D6 (Homo sapiens) (UniProt P10635); assay: Cytochrome P450 Family 2 Subfamily D Member 6 (CYP2D6) small molecule antagonists: luciferase reporter qHTS assay (AID 1671196); note: nearly all actives have a fitted effect of over 50% in size; note: potency is the fitted concentration of half-maximal effect; for activity change, negative = inhibition: series mostly up to about 120 µM
# Summary of the method: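 Cell-free P450-Glo system: CYP2D6 with proluciferin substrate was pre-incubated with compound for 10 min, then reacted with NADPH regeneration for 1 h at room temperature. Luciferin product was detected after 20 min, and data were reported as relative luminescence units.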
# [2] = target: Cytochrome P450 1A2 (Homo sapiens) (UniProt P05177); assay: Cytochrome P450 Family 1 Subfamily A Member 2 (CYP1A2) small molecule antagonists: luciferase reporter qHTS assay (AID 1671199); note: nearly all actives have a fitted effect of over 50% in size; note: potency is the fitted concentration of half-maximal effect; for activity change, negative = inhibition: series mostly up to about 120 µM
# Summary of the method: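 P450-Glo CYP1A2 enzyme–proluciferin substrate mix with compound 10 min at room temperature, then NADPH regeneration 1 h at room temperature. Luciferin detection reagent added, luminescence read after 20 min; furafylline positive control.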
# [3] = target: Voltage-gated inwardly rectifying potassium channel KCNH2 (Homo sapiens) (UniProt Q12809); assay: Human Ether-a-go-go-Related Gene (hERG) channel small molecule antagonists: fluorescence cell-based qHTS assay (AID 1671200);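 note: hERG-expressing U2OS cells given a thallium stimulus after FluxOR II dye loading; series mostly up to about 77 µM; nearly all actives have a fitted effect of over 50% in size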
# Summary of the method: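 Thallium served as the potassium surrogate; its influx into dye-loaded U2OS cells carrying the channel was measured by fluorescence over 2 min.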
# [4] = target: Cytochrome P450 2C9 (Homo sapiens) (UniProt P11712); assay: Cytochrome P450 Family 2 Subfamily C Member 9 (CYP2C9) small molecule antagonists: luciferase reporter qHTS assay (AID 1671198); note: nearly all actives have a fitted effect of over 50% in size; note: potency is the fitted concentration of half-maximal effect; for activity change, negative = inhibition: series mostly up to about 120 µM
# Summary of the method: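 CYP2C9 activity was measured with a P450-Glo proluciferin substrate. Enzyme–substrate mix was held with compound for 10 min at room temperature, then NADPH regeneration solution was added for 1 h at 37C. Luciferin product was read as luminescence.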
# [5] = target: Cytochrome P450 3A4 (Homo sapiens) (UniProt P08684); assay: Cytochrome P450 Family 3 Subfamily A Member 4 (CYP3A4) small molecule antagonists: luciferase reporter qHTS assay (AID 1671201); note: nearly all actives have a fitted effect of over 50% in size; note: potency is the fitted concentration of half-maximal effect; for activity change, negative = inhibition: series mostly up to about 120 µM
# Summary of the method: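 Relative luminescence units after 20 min with luciferin detection reagent served as read-out. Beforehand, CYP3A4 turned over a proluciferin substrate for 1 h at room temperature with NADPH regeneration, following 10 min compound preincubation.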
# [6] = target: Cytochrome P450 2C19 (Homo sapiens) (UniProt P33261); assay: Cytochrome P450 Family 2 Subfamily C Member 19 (CYP2C19) small molecule antagonists: luciferase reporter qHTS assay (AID 1671197); note: nearly all actives have a fitted effect of over 65% in size; note: potency is the fitted concentration of half-maximal effect; for activity change, negative = inhibition: series mostly up to about 120 µM
# Summary of the method: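 P450-Glo CYP2C19 system: enzyme-substrate mix with compound 10 min at room temperature, then NADPH regeneration solution, 1 h at 37C. Proluciferin-to-luciferin conversion detected by luminescence after 20 min with detection reagent; ketoconazole as positive control.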
# Chain of Cytochrome P450 1A2 (Homo sapiens) (P05177 whole entry, looked up): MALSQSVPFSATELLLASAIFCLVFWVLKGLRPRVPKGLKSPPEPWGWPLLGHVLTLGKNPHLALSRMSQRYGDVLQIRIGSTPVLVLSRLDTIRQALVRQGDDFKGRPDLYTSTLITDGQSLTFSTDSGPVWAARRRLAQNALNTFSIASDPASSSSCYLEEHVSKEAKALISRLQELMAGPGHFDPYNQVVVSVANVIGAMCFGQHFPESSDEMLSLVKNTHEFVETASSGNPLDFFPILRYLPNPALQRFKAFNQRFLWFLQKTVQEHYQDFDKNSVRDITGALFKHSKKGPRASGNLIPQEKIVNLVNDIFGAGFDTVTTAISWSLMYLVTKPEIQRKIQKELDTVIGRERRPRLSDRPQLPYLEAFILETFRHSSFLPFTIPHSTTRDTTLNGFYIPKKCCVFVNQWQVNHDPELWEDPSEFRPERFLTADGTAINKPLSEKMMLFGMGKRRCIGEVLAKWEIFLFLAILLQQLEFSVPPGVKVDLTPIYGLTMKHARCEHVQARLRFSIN
# Chain of Cytochrome P450 2C19 (Homo sapiens) (P33261 whole entry, looked up): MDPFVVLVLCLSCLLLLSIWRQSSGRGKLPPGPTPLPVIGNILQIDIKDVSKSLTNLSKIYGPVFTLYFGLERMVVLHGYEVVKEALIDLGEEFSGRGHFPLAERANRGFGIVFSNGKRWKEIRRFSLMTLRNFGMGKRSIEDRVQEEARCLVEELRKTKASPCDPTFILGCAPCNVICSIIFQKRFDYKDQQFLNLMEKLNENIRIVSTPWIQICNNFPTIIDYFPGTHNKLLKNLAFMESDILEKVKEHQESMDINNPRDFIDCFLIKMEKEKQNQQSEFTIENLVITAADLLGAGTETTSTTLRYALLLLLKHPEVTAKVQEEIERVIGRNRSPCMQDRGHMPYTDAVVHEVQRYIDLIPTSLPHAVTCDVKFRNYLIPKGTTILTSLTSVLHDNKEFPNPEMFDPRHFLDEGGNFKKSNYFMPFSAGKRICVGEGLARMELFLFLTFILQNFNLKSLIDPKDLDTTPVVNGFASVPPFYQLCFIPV
# Chain of Voltage-gated inwardly rectifying potassium channel KCNH2 (Homo sapiens) (Q12809 whole entry, looked up): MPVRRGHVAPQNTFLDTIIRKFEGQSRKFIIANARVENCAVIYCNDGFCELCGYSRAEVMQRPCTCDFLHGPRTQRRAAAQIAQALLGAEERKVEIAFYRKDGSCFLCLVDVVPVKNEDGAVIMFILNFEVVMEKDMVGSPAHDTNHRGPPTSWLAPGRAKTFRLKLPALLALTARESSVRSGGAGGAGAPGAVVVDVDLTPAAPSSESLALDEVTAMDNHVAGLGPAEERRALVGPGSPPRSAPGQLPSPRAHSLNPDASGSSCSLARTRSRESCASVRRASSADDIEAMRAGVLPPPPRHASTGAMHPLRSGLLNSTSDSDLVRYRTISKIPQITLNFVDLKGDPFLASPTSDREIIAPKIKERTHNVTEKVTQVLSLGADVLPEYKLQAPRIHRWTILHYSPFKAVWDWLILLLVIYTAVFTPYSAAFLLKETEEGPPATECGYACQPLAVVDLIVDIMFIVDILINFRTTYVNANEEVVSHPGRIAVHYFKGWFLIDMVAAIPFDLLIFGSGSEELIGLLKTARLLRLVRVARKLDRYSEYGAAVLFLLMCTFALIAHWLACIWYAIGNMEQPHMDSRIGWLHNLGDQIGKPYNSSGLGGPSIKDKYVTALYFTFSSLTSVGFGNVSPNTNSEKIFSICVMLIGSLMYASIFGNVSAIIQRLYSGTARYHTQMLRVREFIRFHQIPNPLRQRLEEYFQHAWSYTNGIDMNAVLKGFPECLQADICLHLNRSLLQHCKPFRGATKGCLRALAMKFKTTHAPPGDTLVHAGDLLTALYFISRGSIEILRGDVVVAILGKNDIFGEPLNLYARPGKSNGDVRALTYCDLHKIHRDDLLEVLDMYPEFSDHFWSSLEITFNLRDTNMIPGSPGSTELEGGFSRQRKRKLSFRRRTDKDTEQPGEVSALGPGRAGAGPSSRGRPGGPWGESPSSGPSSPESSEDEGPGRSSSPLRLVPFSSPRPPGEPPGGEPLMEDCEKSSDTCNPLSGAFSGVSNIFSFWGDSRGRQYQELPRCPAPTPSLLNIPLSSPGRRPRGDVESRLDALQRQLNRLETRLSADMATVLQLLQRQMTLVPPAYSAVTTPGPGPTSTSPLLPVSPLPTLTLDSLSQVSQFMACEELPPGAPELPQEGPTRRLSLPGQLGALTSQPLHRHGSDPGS
# Chain of Cytochrome P450 2D6 (Homo sapiens) (P10635 whole entry, looked up): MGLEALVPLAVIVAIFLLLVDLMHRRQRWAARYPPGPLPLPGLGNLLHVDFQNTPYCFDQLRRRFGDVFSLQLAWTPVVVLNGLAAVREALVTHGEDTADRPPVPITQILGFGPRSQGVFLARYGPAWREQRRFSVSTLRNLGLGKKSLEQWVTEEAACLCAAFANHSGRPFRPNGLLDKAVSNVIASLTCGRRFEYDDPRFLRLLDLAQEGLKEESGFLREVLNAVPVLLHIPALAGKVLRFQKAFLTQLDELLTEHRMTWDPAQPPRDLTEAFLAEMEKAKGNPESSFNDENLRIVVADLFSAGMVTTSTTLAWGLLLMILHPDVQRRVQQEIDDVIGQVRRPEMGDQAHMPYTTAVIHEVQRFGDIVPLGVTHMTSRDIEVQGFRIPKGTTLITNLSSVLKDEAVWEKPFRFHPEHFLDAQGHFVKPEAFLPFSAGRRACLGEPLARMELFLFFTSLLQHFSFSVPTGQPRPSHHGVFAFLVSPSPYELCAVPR
# Chain of Cytochrome P450 2C9 (Homo sapiens) (P11712 whole entry, looked up): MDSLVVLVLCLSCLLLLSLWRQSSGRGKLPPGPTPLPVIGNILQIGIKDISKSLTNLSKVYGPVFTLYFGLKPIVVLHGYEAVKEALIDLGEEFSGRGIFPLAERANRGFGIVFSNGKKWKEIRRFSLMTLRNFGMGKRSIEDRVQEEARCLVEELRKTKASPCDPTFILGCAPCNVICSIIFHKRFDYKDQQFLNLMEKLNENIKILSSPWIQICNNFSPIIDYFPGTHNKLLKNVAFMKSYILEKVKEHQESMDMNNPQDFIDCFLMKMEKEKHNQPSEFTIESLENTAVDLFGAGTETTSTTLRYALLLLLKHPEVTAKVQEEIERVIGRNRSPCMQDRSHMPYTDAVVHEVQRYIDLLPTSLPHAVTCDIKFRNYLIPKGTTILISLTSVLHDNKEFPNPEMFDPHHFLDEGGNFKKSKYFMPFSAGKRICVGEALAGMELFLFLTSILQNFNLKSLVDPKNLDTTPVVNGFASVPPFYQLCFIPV
# Chain of Cytochrome P450 3A4 (Homo sapiens) (P08684 whole entry, looked up): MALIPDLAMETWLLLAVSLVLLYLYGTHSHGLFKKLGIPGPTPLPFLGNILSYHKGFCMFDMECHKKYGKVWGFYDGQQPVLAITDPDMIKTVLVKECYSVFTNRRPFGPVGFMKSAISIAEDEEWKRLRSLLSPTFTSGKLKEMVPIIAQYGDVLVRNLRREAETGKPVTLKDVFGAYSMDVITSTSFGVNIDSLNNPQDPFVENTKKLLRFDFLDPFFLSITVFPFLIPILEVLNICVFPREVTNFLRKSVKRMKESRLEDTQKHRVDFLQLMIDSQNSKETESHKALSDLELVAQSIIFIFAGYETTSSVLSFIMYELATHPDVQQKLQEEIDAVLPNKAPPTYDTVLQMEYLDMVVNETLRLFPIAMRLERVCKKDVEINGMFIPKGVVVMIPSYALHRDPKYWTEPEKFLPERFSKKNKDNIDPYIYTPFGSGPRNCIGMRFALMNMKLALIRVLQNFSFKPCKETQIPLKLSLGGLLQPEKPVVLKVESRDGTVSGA
smiles,measurement,setting,value
CCCC(=O)C(C)=O,Potency,[1],inactive
same,Potency,[2],inactive
same,Potency,[3],inactive
COC(=O)C1CC(=O)C(C(=O)OC)CC1=O (centres undefined),"activity change, negative = inhibition",[1],-3.24% [at 10.5 µM]
same,"activity change, negative = inhibition",[4],-7.95% [at 10.5 µM]
same,"activity change, negative = inhibition",[3],0.39% [at 6.97 µM]
same,"activity change, negative = inhibition",[5],9.87% [at 10.5 µM]
O=S(=O)(O)c1ccc2cc(O)c(S(=O)(=O)O)cc2c1,Potency,[6],inactive
same,Potency,[4],inactive
same,Potency,[2],inactive
same,Potency,[3],inactive
same,Potency,[5],inactive
CCOC(=O)CC(=O)c1ccccc1,Potency,[6],39.9 µM (active)
same,Potency,[4],35.6 µM (active)
same,Potency,[2],28.3 µM (active)
same,Potency,[3],inactive
same,Potency,[5],inactive
CC(C)(C)c1n[nH]c(=S)n(N)c1=O,Potency,[1],inactive
same,Potency,[3],inactive
same,Potency,[5],inactive
C=C(C)C(=O)OCC(C)(C)COC(=O)C(=C)C,Potency,[6],inactive
same,Potency,[4],inactive
same,Potency,[2],inactive
same,Potency,[3],inactive
same,Potency,[5],inactive
Cc1ccc2c(c1)OCC(=O)CO2,Potency,[1],35.6 µM (active)
same,Potency,[4],inactive
same,Potency,[3],inactive
same,Potency,[5],inactive
O=S(=O)(O)c1cc(O)c2ccc(Nc3ccccc3)cc2c1,Potency,[6],71 µM (active)
same,Potency,[4],39.9 µM (active)
same,Potency,[2],inactive
same,Potency,[3],inactive
same,Potency,[5],inactive
O=C1O[C@@H]2[C@@H](O)[C@H](O)O[C@@H]2[C@H]1O,Potency,[1],inactive
same,Potency,[2],inactive
same,Potency,[3],inactive
same,Potency,[5],inactive
C[C@@H](O)[C@H]1C(=O)N2C(C(=O)O)=C(SCCN=CN)C[C@H]12,Potency,[1],inactive
same,Potency,[2],inactive
same,Potency,[3],inactive
same,Potency,[5],inactive
c1ccc2nccnc2c1,Potency,[1],inactive
same,Potency,[4],inactive
same,Potency,[3],inactive
same,Potency,[5],inactive
NNc1nnc(NN)c2ccccc12,Potency,[6],inactive
same,Potency,[4],34.7 µM (active)
same,Potency,[2],36.3 µM (active)
same,Potency,[3],inactive
CCCCCCN,Potency,[6],inactive
same,Potency,[4],inactive
same,Potency,[2],inactive
same,Potency,[3],inactive
same,Potency,[5],inactive
C=C(C)C(=O)OCc1ccccc1,Potency,[1],inactive
same,Potency,[4],inactive
same,Potency,[3],inactive
same,Potency,[5],inactive
CCCCCCCCCCl,Potency,[1],40.3 µM (active)
same,Potency,[4],inactive
same,Potency,[3],inactive
same,Potency,[5],inactive
O=C(O)c1cc(Cl)cc([N+](=O)[O-])c1Cl,Potency,[6],inactive
same,Potency,[4],71 µM (active)
same,Potency,[2],39.9 µM (active)
same,Potency,[3],inactive
same,Potency,[5],inactive
CCN1CCc2nc(N)oc2CC1,Potency,[6],inactive
same,Potency,[4],inactive
same,Potency,[2],inactive
same,Potency,[3],inactive
same,Potency,[5],inactive
CCCCCCCCC(=O)Cl,Potency,[1],inactive
same,Potency,[2],64 µM (active)
same,Potency,[3],inactive
same,Potency,[5],inactive
N#Cc1ccc(C(=O)O)cc1,Potency,[1],28.3 µM (active)
same,Potency,[4],inactive
same,Potency,[3],inactive
same,Potency,[5],inactive
O=C1CCCC(=O)O1,Potency,[6],inactive
same,Potency,[4],12.6 µM (active)
same,Potency,[2],inactive
same,Potency,[3],inactive
same,Potency,[5],inactive
CCC(C)NC(N)=O (centres undefined),Potency,[6],inactive
same,Potency,[4],inactive
same,Potency,[2],inactive
same,Potency,[3],inactive
same,Potency,[5],inactive
O=C(O)C(=O)Cc1ccccc1,Potency,[1],inactive
same,Potency,[4],inactive
same,Potency,[3],inactive
same,Potency,[5],inactive
C#CC(C)N(C)C(=O)Nc1ccc(Cl)cc1 (centres undefined),Potency,[6],8.93 µM (active)
same,Potency,[4],4.47 µM (active)
same,Potency,[2],3.99 µM (active)
same,Potency,[3],inactive
same,Potency,[5],inactive
Nc1nnc(-c2cccc(Cl)c2Cl)c(N)n1,Potency,[6],inactive
same,Potency,[4],inactive
same,Potency,[2],inactive
same,Potency,[3],inactive
O=C(NCCN1CCOCC1)c1ccc(Cl)cc1,Potency,[6],34.7 µM (active)
same,Potency,[4],inactive
same,Potency,[2],inactive
same,Potency,[3],inactive
same,Potency,[5],inactive
CC(=O)OC(C)OC(=O)C(C)c1ccc(-c2ccccc2)c(F)c1 (centres undefined),Potency,[6],5.49 µM (active)
same,Potency,[4],3.47 µM (active)
same,Potency,[2],8.71 µM (active)
same,Potency,[3],inactive
same,Potency,[5],inactive
O=C(OCC1(COC(=O)c2cccnc2)CCCC(COC(=O)c2cccnc2)(COC(=O)c2cccnc2)C1O)c1cccnc1,Potency,[6],38.9 µM (active)
same,Potency,[4],12.3 µM (active)
same,Potency,[2],inactive
same,Potency,[3],inactive
CC(C)(C)c1nnc(NS(=O)(=O)c2ccc(N)cc2)s1,Potency,[6],inactive
same,Potency,[2],inactive
same,Potency,[3],inactive
same,Potency,[5],inactive
CCCCN,Potency,[2],inactive
same,Potency,[3],inactive
same,Potency,[5],inactive
CCCCCCCCC1CCC(=O)O1 (centres undefined),Potency,[6],56.4 µM (active)
same,Potency,[4],71 µM (active)
same,Potency,[3],inactive
same,Potency,[5],inactive
NC(CO)C(=O)NNCc1ccc(O)c(O)c1O (centres undefined),Potency,[2],inactive
same,Potency,[3],inactive
COC(=O)CCCCCCCC(=O)OC,Potency,[6],inactive
same,Potency,[4],inactive
same,Potency,[3],inactive
same,Potency,[5],inactive
O=C1c2ccccc2C(=O)N1CCl,Potency,[6],inactive
same,Potency,[4],inactive
same,Potency,[3],inactive
same,Potency,[5],inactive
Cc1ccsc1/C=C/C1=NCCCN1C,Potency,[6],inactive
same,Potency,[5],inactive
Cc1cc(NC(=O)C2=C(O)c3ccccc3S(=O)(=O)N2C)no1,Potency,[6],inactive
same,Potency,[3],inactive
CC(C)(C)OC(=O)c1ccc(O)cc1,Potency,[6],63.3 µM (active)
same,Potency,[2],31.7 µM (active)
same,Potency,[3],inactive
same,Potency,[5],inactive
Nc1cccc(O)c1,Potency,[6],73.1 µM (active)
same,Potency,[4],25.9 µM (active)
same,Potency,[3],inactive
C[C@H](N)[C@H](O)c1cccc(O)c1,Potency,[6],inactive
same,Potency,[2],inactive
same,Potency,[3],inactive
same,Potency,[5],inactive
CC1=C(C(=O)O)N2C(=O)[C@@H](NC(=O)[C@H](N)c3ccc(O)cc3)[C@H]2SC1,Potency,[3],inactive
OC[C@H](Cc1cccc(O)c1)[C@H](CO)Cc1cccc(O)c1,Potency,[6],32.5 µM (active)
same,Potency,[4],23 µM (active)
same,Potency,[5],18.3 µM (active)
O=P(O)(O)OP(=O)(O)O,Potency,[3],inactive
CCCCNc1ccc(C(=O)OCCN(C)C)cc1,Potency,[3],inactive
CC(=O)NCc1c(I)c(NC(C)=O)c(I)c(C(=O)O)c1I,Potency,[4],inactive
same,Potency,[2],inactive
same,Potency,[3],inactive
same,Potency,[5],inactive
Oc1cn2c(n1)Nc1ccc(Cl)c(Cl)c1C2,"activity change, negative = inhibition",[6],3% [at 23.6 µM]
same,Potency,[2],2.81 µM (active)
same,"activity change, negative = inhibition",[3],-1.03% [at 15.8 µM]
same,"activity change, negative = inhibition",[5],40.9% [at 23.6 µM]
Cc1ccccc1OCC(O)CO (centres undefined),Potency,[2],27.5 µM (active)
same,Potency,[3],inactive
same,Potency,[5],inactive
N[C@@H](CCC(=O)N[C@@H](CS)C(=O)NCC(=O)O)C(=O)O,"activity change, negative = inhibition",[3],7.2% [at 15.8 µM]
COCCOCCOCCOCCO,Potency,[6],inactive
same,Potency,[4],inactive
same,Potency,[3],inactive
same,Potency,[5],inactive
Nc1ncnc(Nc2ccccc2)n1,Potency,[6],inactive
same,Potency,[4],inactive
same,Potency,[3],inactive
same,Potency,[5],inactive
COCCOC(=O)C1=C(C)NC(C)=C(C(=O)OC(C)C)C1c1cccc([N+](=O)[O-])c1 (centres undefined),Potency,[3],inactive
Cc1ccc(C=O)cc1C,Potency,[2],35.6 µM (active)
same,Potency,[3],inactive
same,Potency,[5],inactive
COc1ccc(OC)c(Cl)c1,Potency,[6],inactive
same,Potency,[4],inactive
same,Potency,[3],inactive
same,Potency,[5],inactive
CC(C)=O,Potency,[6],inactive
same,Potency,[2],inactive
same,Potency,[3],inactive
CC(C)NCC(O)COc1cccc2[nH]ccc12 (centres undefined),Potency,[3],inactive
NCCN1CCOCC1,Potency,[3],inactive
N[C@@H](COP(=O)(O)O)C(=O)O,"activity change, negative = inhibition",[6],14.8% [at 23.6 µM]
same,Potency,[2],inactive
same,"activity change, negative = inhibition",[3],2.29% [at 15.8 µM]
same,"activity change, negative = inhibition",[5],2.53% [at 23.6 µM]
O=C(NCCc1c[nH]c2ccccc12)c1cccnc1,Potency,[6],7.76 µM (active)
same,Potency,[2],12.9 µM (active)
same,Potency,[3],inactive
CCN(C)C(=O)Oc1cccc([C@H](C)N(C)C)c1,Potency,[6],inactive
same,Potency,[2],inactive
same,Potency,[3],inactive
same,Potency,[5],inactive
O=C(NCC(O)CO)c1c(I)c(C(=O)NCC(O)CO)c(I)c(N(CCO)C(=O)CO)c1I (centres undefined),Potency,[3],inactive
Cc1cccc2nccnc12,Potency,[6],inactive
same,Potency,[2],inactive
same,Potency,[3],inactive
CCCC/C=C/C=C\C=O,Potency,[4],inactive
same,Potency,[2],inactive
same,Potency,[3],inactive
same,Potency,[5],39.9 µM (active)
CCCCCCCCCC(C)=O,Potency,[6],inactive
same,Potency,[4],inactive
same,Potency,[2],inactive
same,Potency,[3],inactive
same,Potency,[5],inactive
CCCCOCCOC(=O)COc1nc(Cl)c(Cl)cc1Cl,Potency,[6],31.7 µM (active)
same,Potency,[4],inactive
same,Potency,[2],39.9 µM (active)
same,Potency,[5],inactive
CCOC(=O)/C=C/c1ccccc1,Potency,[6],71 µM (active)
same,Potency,[2],35.6 µM (active)
same,Potency,[3],inactive
same,Potency,[5],inactive
CCO[Si](CCCS)(OCC)OCC,Potency,[6],35.6 µM (active)
same,Potency,[2],inactive
same,Potency,[3],inactive
same,Potency,[5],35.6 µM (active)
